RBX1-CUL1 inh – inhibitors of human ROC1-CUL1 ubiquitin ligase activity; 0.6% of 140,000 active; in vitro K48 di-Ub FRET, acceptor:donor ratio, 45 min; P62877+Q13616; AID 1347404; inhibition, % at 10 µM; in the data active means inhibition above about 25%
Target sequence (P62877 whole entry, looked up): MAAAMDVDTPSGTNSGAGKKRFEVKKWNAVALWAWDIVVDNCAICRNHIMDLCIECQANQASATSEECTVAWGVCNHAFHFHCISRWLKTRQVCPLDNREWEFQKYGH
Target sequence (Q13616 whole entry, looked up): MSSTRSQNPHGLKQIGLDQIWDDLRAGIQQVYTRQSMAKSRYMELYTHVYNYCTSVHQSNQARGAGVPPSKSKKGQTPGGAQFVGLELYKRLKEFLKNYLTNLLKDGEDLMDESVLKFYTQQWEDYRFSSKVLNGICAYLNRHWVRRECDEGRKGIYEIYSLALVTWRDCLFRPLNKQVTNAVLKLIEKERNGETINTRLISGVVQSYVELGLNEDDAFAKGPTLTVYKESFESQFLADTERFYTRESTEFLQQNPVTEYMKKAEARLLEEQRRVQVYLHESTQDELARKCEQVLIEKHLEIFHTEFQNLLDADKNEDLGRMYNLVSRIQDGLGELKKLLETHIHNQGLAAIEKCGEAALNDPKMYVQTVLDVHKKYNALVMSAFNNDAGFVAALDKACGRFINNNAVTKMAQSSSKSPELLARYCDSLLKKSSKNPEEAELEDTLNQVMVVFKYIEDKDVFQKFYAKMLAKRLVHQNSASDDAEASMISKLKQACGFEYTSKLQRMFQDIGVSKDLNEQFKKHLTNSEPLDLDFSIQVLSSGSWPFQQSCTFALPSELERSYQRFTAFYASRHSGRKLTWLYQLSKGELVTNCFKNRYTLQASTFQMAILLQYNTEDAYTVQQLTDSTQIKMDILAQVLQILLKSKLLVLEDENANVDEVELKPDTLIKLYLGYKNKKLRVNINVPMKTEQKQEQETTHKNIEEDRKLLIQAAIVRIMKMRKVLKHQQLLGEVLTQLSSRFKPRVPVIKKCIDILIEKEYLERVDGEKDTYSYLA
The depositor's hits bear a star. Shown is part of a subset that was picked to be rich in hits.

SMILES	RBX1-CUL1 inh
Cc1cc(/C=C2\C(=O)NC(=S)N(c3cccc(F)c3)C2=O)c(C)n1-c1cccnc1	78*
COc1ccc(C(=O)Nc2ccc3nc(SCC(=O)N4CCOCC4)sc3c2)cc1	5
C/C(=N\N1CCN(C2c3ccccc3-c3ccccc32)CC1)c1ccc(F)cc1	1
COc1ccc(CCNC(=O)c2sc3nc(-c4ccc(F)cc4)ccc3c2N)cc1OC	6
CCOc1cc(/C=C2\C(=O)NN(c3ccc(Cl)cc3)C2=O)c(Br)c(Br)c1O	73*
Cc1ccc(S(=O)(=O)Nc2ccccc2-c2ccccc2NS(=O)(=O)c2ccc(C)cc2)cc1	7
CC(C)OC(=O)c1ccc(Cn2nnc3sc4c(c3c2=O)CCCC4)cc1	44*
COC(=O)CN1C(=O)S/C(=C/c2cc(Cl)cc(I)c2O)C1=O	10
O=C(Nc1cc2nn(-c3ccccc3)nc2cc1Cl)c1cccc(Br)c1	-2
N#C/C(=N/Nc1ccc(Cl)cc1Cl)C(=O)c1ccc(Cl)cc1	-8
Cc1ccc(C)c(OC(=O)c2ccc(=O)oc2)c1	28*
N=C1/C(=C\c2ccc(OC(=O)c3ccc(F)cc3)c(Cl)c2)C(=O)N=C2SC(c3ccco3)=NN12	13
Cc1ccccc1C(=O)N1CCN(c2ccc(NC(=O)c3ccccc3Br)cc2)CC1	4
CCOC(=O)C(CC)Sc1nnc(-c2ccccc2)n1-c1ccccc1 (stereo not given)	7
Cc1ccc(-n2c(-c3ccccc3)cc(-c3ccccc3)nc2=O)cc1	-10
CCN1C(=O)/C(=C/c2ccc(F)c(Br)c2)SC1=S	2
O=C(OC1=CC(=O)c2ccccc2C1=O)c1ccccc1	-17
COc1ccc(/C=C2\SC(=Nc3cccc(Cl)c3C)NC2=O)c(OC)c1	-1
CCC(=O)N1CCC(n2nccc2NC(=O)Nc2ccccc2C)CC1	-1
O=C1NC(=S)N(c2cccc(Cl)c2Cl)C(=O)/C1=C/c1cn(Cc2ccc3ccccc3c2)c2ccccc12	-15
Cc1ccc(N2C(=O)C(=O)N=C(Cl)C2Cl)cc1 (stereo not given)	5
Cc1cccc(NC(=O)c2cccc(F)c2)c1C	0
Cc1ccccc1C(=O)Nc1cccc(NC(=S)NC(=O)c2ccc3ccccc3c2)c1	4
CCOc1cc(/C=C2\C(=O)NC(=O)N(c3ccc(Cl)cc3)C2=O)cc(Br)c1O	4
Brc1ccc(C(c2c[nH]c3ccccc23)c2c[nH]c3ccccc23)s1	-4
SMILES	RBX1-CUL1 inh
COc1ccc(-c2ccc(/C=C(/C#N)S(=O)(=O)c3ccccc3)o2)cc1	29*
COc1ccc(CCNC(=O)C2C(=O)N=C3C=C(C)C=CN3C2=O)cc1OC (stereo not given)	8
CC(=O)c1cc(CC(=O)N2CCCC2c2ccc(C(N)=O)s2)cs1 (stereo not given)	2
CCCCNS(=O)(=O)c1cccc(C(=O)N2CCCC2)c1	5
CCCC1CCc2c(sc(NC(=O)c3cc(C)on3)c2C(N)=O)C1 (stereo not given)	-3
Cc1cc(/C=C2\C(=O)NC(=S)N(C)C2=O)c(C)n1-c1ccc(C(=O)O)cc1	3
N#CC1C(=N)Oc2c(ccc3ccccc23)C1c1c(Cl)cccc1Cl (stereo not given)	0
Cc1ccc(C(=O)Nc2ncc(Cc3cccc(C(F)(F)F)c3)s2)cc1	4
CCOC(=O)c1c(NC(=O)CCC(=O)O)sc(C)c1-c1ccc(CC(C)C)cc1	91*
O=C(Nc1c(Cl)cc(Cl)cc1C(=O)NCCO)c1ccc(Cl)cc1Cl	11
O=C(O)c1cccc(N2C(=O)/C(=C/c3ccc(Cl)cc3)SC2=S)c1	31*
CC(=O)N=C1C(=O)Nc2ccccc2C1O (stereo not given)	-1
CCCS(=O)(=O)c1ccc(C)cc1	-1
Cc1ccccc1C(=O)N1CCN(c2ccc(NC(=O)CSc3ccc(Cl)cc3)cc2)CC1	30*
CCOc1ccc(-n2c(C)nnc2SCc2cccc3ccccc23)cc1	3
CCN1CCN(C(=O)c2ccc(N3CCC(NCc4cccc(OC(F)(F)F)c4)CC3)cc2)CC1	5
Cc1ccc(NS(=O)(=O)c2ccccc2)c(O)c1	11
Nc1c(C(=O)Nc2ccccc2C(=O)O)sc2nc3c(cc12)CCCCC3	35*
COC(=O)C1=C(C)C(C(=O)OC)C(C)=NC1c1c(O)ccc2ccccc12 (stereo not given)	-6
O=C(Nc1ccc2cc3ccc(NC(=O)c4ccc(=O)oc4)cc3nc2c1)c1ccc(=O)oc1	40*
CCOc1cc(C(=O)Nc2ccccc2Oc2ccccc2)cc(OCC)c1OCC	-3
O=C(O)c1ccc(NS(=O)(=O)c2cccc(-c3nnc(-c4ccccc4)o3)c2)cc1	-1
O=C(C1=CCCCC1)c1c[nH]c2ccccc12	7
Cc1cccc(-c2noc(COc3cc(C)ccc3C)n2)c1	-11
O=C1NN(c2ccc(I)cc2)C(=O)/C1=C\c1ccc(-c2ccc(Br)cc2C(=O)O)o1	45*
SMILES	RBX1-CUL1 inh
O=C1CNC(=S)N1c1ccccc1	-4
COc1ccc(-c2ccc(/C=C3\SC(=Nc4ccccc4Cl)NC3=O)o2)cc1Cl	-15
CC(C)(C)c1ccc(S(=O)(=O)Nc2cc(SCC(=O)O)c(O)c3ccccc23)cc1	92*
CCCCCCCC(=O)N=C1C(=O)N(c2ccccc2)N(C)C1C (stereo not given)	11
NNS(=O)(=O)c1ccc2ccccc2c1	-1
O=C(Nc1ccc2oc(-c3cccnc3)nc2c1)c1ccc(-c2ccccc2)o1	4
Nc1c(C=C2C=C(Cl)C(=O)C(Cl)=C2)c(=O)nc2sc(C34CC5CC(CC(C5)C3)C4)nn12	76*
Fc1ccc(/C=C/c2nn3c(-c4ccco4)nnc3s2)cc1	9
c1ccc(Nc2nc(Nc3ccccc3)nc(-n3cccn3)n2)cc1	5
Cc1ccccc1OCC(=O)NC(C(=O)N/N=C/c1ccc(OCc2ccccc2C#N)cc1)C(C)C (stereo not given)	96*
CCOC(=O)c1cccc(NC(=O)C(C)CC)c1 (stereo not given)	-12
CC1(C)CC(=O)C2=C(C1)N(c1ccc(F)cc1)C(=O)CC2=O	-2
CCCOc1ccc(C2c3c(n[nH]c3C(C)(C)C)OC(=N)C2C#N)cc1OCC (stereo not given)	6
O=c1cc(C(F)(F)F)nc(N2CCN(Cc3ccccc3)CC2)[nH]1	5
Cn1c(NCCN)nc2c1c(=O)n(Cc1ccccc1)c(=O)n2C	-2
CC1=C(C#N)C(=O)N(C)C(=O)/C1=C\c1ccc(-c2ccc(C(=O)OC(C)C)cc2)o1	-7
CCOC(=O)c1c(NC(=O)c2cccs2)sc(C)c1-c1ccc(OC)cc1	3
CCOc1cc(CNc2ncn[nH]2)ccc1OC	-9
CCCOC(=O)c1ccc(NC(=O)c2csc3ccccc23)cc1	12
O=C(Nc1ccc2nc(SCC(=O)N3CCOCC3)sc2c1)c1cccc(Cl)c1	58*
Cn1c(=O)c2c(=O)c([N+](=O)[O-])c(N3CCOCC3)[nH]c2n(C)c1=O	6
OCCN1c2ccccc2CCc2ccccc21	-2
O=C(NC(=S)N=C1CCN(c2ccccc2)N1)c1ccccc1	-2
O=C(NNC(=O)c1ccccc1Br)c1ccc(Br)cc1	5
COc1ccc(N=C2NC(=O)/C(=C/c3ccc(OCc4cccc(C(=O)O)c4)c(OC)c3)S2)cc1	7
SMILES	RBX1-CUL1 inh
CN=C1CC=C(Br)C=C(C(=O)/C=C/c2ccc(Br)cc2)C1=O	36*
COc1cc(OC)c(NC(=O)c2ccncc2)cc1Cl	-8
CCN(CC)C(=O)COc1ccc(S(=O)(=O)NCCc2ccc(OC)c(OC)c2)cc1	-2
O=C(CCc1ccccc1)Cn1nnc2ccccc21	-8
CC(C)Oc1c(-c2ccc(F)cc2)c(=O)c1=O	-9
O=C(c1ccc(Cl)c(Cl)c1)N1CCCC(Cn2cc(CO)nn2)C1 (stereo not given)	-5
COc1cc(Br)cc(/C=C2/C(=O)NC(=O)N(c3cc(C)cc(C)c3)C2=O)c1O	5

Screening data from PubChem BioAssay.
